Screens as filed in PubChem.
FGF22 binding = binders of human FGF22 protein, primary screen, FGF22 synaptogenesis inhibitor project, biophysical, thermal shift, single point; actives 1.5% (n = 340,000); recombinant FGF22 thermal shift, SYPRO orange fluorescence; percent of sucrose octasulfate shift, DMSO zero; AID 651658, 2012; activity (Tm shift, normalised), % at 9.99 µM;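 active means mean Tm shift, scaled 0 neutral to 100 positive control, at about 1.3% or above, every replicate too, limit read from the data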
SIRT5 inh = SIRT5 desuccinylase inhibitors, primary screen, biochemical, fluorescence imaging, single point, set 5 | Purified SirT5, succinyl-peptide AMC, trypsin-coupled fluorescence | AID 652115, 2013 | actives 1.1% (n = 330,000) | inhibition, % at 15 µM | NAD-dependent protein deacylase sirtuin-5, mitochondrial (Homo sapiens), Q9NXA8; in the data active means inhibition above about 15%
PvdQ inh = P. aeruginosa PvdQ acylase inhibitors, primary screen, biochemical, fluorescence, plate reader and imaging, single point; PvdQ acylase [Pseudomonas aeruginosa LESB58]; purified PvdQ acylase; inhibition, % at 10 µM; actives 0.063% (n = 340,000); AID 488965, 2010; in the data active means inhibition above about 30%, passing the limit was not always enough;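 further: 0% = vehicle neutral wells and 100% = reference inhibitor wells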
dFosB activator = activators of delta FosB homodimer, primary screen, biochemical, fluorescence polarization, TAMRA-CDK5 oligo, single point | Protein FosB (Mus musculus), P13346 | purified delta FosB; percent of positive-control signal above neutral wells | activation, % at 25 µM | actives 0.99% (n = 340,000);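 active means mean activation above about 17%, with every replicate also reaching it, limit read from the data, passing the limit was not always enough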
Target sequence (P13346 whole entry, looked up): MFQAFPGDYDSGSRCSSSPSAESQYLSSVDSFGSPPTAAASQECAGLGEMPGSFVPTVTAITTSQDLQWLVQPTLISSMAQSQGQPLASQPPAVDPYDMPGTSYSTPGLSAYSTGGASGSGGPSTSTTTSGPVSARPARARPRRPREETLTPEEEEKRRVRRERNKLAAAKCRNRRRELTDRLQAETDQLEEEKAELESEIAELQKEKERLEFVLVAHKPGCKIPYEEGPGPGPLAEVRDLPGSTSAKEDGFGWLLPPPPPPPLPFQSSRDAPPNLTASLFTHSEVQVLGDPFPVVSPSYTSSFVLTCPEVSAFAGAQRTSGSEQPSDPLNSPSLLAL
PglD DTNB = C. jejuni PglD acetyltransferase inhibitors, primary screen, biochemical, DTNB colorimetric, single point; purified PglD enzyme, DTNB colorimetric CoA detection; inhibition, % at 12.5 µM; AID 602405, 2012; actives 0.098% (n = 360,000); UDP-N-acetylbacillosamine N-acetyltransferase PglD (Campylobacter jejuni); in the data active means inhibition above about 16%, passing the limit was not always enough
CDK5 p35 inh = inhibitors of human CDK5/p35 kinase, primary screen, biochemical, single concentration; Cyclin-dependent kinase 5 (Homo sapiens) + Cyclin-dependent kinase 5 activator 1 (Homo …; Recombinant CDK5/p35, ADP-Glo luminescence, 60 min; inhibition, % at 10 µM; actives 0.01% (n = 330,000);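 active means highest replicate inhibition of at least 50% and at least 75% of replicates reaching 50%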;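 further: plate controls were DMSO neutral control for no effect and GW8510 at 10 µM for full effect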
Active calls of the source: *; . = not tested or not shown. Rows were chosen to be rich in hits. Some 2.8% of all compounds tested hit in one or more screens of this group.

SMILES	FGF22 binding	SIRT5 inh	PvdQ inh	dFosB activator	PglD DTNB	CDK5 p35 inh
CCCCCCSc1nnc2[nH]c(=O)cc(N)n12	0	-9	-16	-10	.	-3
Cc1ccc(C(=O)Nc2ccc(S(=O)(=O)N3CCOCC3)cc2)cc1	1	0	20	0	5	2
O=C(NC(=S)Nc1ccc(Cc2ccncc2)cc1)c1ccccc1F	44*	2	8	-10	.	0
CC(=O)Nc1cccc(NC(=O)CSc2n[nH]c(-c3ccccc3)n2)c1	1	2	-8	-8	5	0
CCOc1cc(/C=C2\SC(=S)N(C(C(=O)O)c3ccccc3)C2=O)ccc1O (stereo not drawn)	.	11	-1	9	-14	-8
O=C(NCCNC(=O)c1ccc(-c2cc(Cl)ccc2Cl)o1)c1cnccn1	44*	.	.	.	3	.
O=[N+]([O-])c1cc(Cl)ccc1N1CCCC1	44*	0	-6	2	0	0
CN(C)c1ccc(CNCC2CCCO2)cc1 (stereo not drawn)	0	-3	-7	-3	3	-1
O=C(CCN1C(=O)/C(=C/c2cccs2)SC1=S)Nc1ccc(C(=O)O)c(O)c1	1	16*	2	-2	-2	2
CCOC(=O)C1C(c2cccc([N+](=O)[O-])c2)C2C(=O)NN=C2CC1(C)O (stereo not drawn)	43*	-2	-11	-2	.	0
C[C@@H]1CCCCO[C@H](CN(C)Cc2ccc(C(F)(F)F)cc2)[C@@H](C)CN([C@H](C)CO)C(=O)c2cc(NS(=O)(=O)c3ccccc3)ccc2O1	.	2	.	.	-2	.
O=C(CC1C(=O)N(c2ccc(Cl)cc2)C(=S)N1CCc1ccncc1)Nc1ccc(F)cc1 (stereo not drawn)	2.3*	-1	-10	0	.	-16
C[C@H]1CN([C@@H](C)CO)C(=O)Cc2cc(NC(=O)Nc3cccc4ccccc34)ccc2O[C@@H]1CN(C)Cc1ccc(Cl)c(Cl)c1	0	16*	.	.	4	.
Cc1nn(C)cc1C(C(=O)NC1CCCCC1)N(CCc1ccccc1)C(=O)c1cnccn1 (stereo not drawn)	43*	3	-25	-1	.	-3
COc1cc(C(=O)O/N=C2\C=CC(=O)C=C2C)cc(OC)c1OC	43*	0	-2	-2	.	-7
COc1ccc(S(=O)(=O)N(C)C[C@@H]2Oc3c(NS(=O)(=O)c4ccc(C)cc4)cccc3C(=O)N([C@@H](C)CO)C[C@H]2C)cc1	0	4	.	.	.	.
CCOc1cccc(C(=O)Nc2cccc(NC(=O)c3ccco3)c2)c1	1.5*	6	-14	-29	0	-5
O=C(CC1CC1)Nc1ccc2c(c1)[C@@H]1C[C@@H](CC(=O)N3CCc4ccccc4C3)O[C@H](CO)[C@@H]1O2	0	0	.	.	0	.
C[C@@H]1CN([C@@H](C)CO)C(=O)c2cc(NC(=O)CCCCCC(=O)Nc3ccccc3N)ccc2O[C@@H]1CN(C)S(=O)(=O)c1ccccc1	0	2	.	.	.	.
Cc1ccc(-c2nnc(SCC(N)=O)n2C)cc1	43*	-2	-10	-3	7	-1
O=C(C[C@@H]1CC[C@H]2[C@@H](COC[C@@H](O)CN2S(=O)(=O)c2ccc(F)cc2)O1)N[C@H]1CCN(Cc2ccccc2)C1	-1	3	.	.	-6	.
O=C(NNC(=O)c1cccs1)c1ccccc1	0	3	-5	-4	.	1
C[C@@H]1CN([C@H](C)CO)C(=O)CCCn2cc(nn2)CO[C@H]1CN(C)Cc1ccccc1	0	-3	.	.	-2	.
